# Data reported in the supplement of paper PMC7858590.
# Tested on: human monocyte-derived macrophages (polarized)
# Experiment: cell shape (eccentricity) Z-score vs DMSO control; higher = more elongated, M2-like morphology
# Conditions: 5 µM; 24 h; macrophage state: M1-polarized (IFNg + TNFa), cytokines present during treatment
# Method: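 Primary-screen hits were rescreened on polarized hMDMs with the differentiating cytokines (IL-4 + IL-13 or IFNg + TNFa) kept in the medium during treatment with compound at 5 uM for 24 h. The eccentricity Z-score vs DMSO wells is averaged over experiments.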
row,Structure (SMILES),cell shape (Z-score)
1,CC[C@@H]1/C=C/C=C/C[C@H](C)[C@H](O)[C@](C)(O)C(=O)[C@H](C)[C@@H](O)[C@H](C)C(=O)[C@H](C)[C@@H](O)[C@H](C)/C=C/C(=O)O[C@H]2[C@@H](C)[C@@H](CC1)O[C@@]1(CC[C@@H](C)[C@@H](C[C@H](C)O)O1)[C@@H]2C,-9.34
2,COc1cc2ccc(=O)oc2c2ccoc12,8.59
3,CCOC(=O)c1ncn2c1C1CCCN1C(=O)c1cc(OC)ccc1-2 (stereo not drawn),1.88
4,Clc1ccc(C(OCCN2CCCCC2)c2ccccc2)cc1 (stereo not drawn),-5.91
5,CCNC(=O)C[C@@H]1N=C(c2ccc(Cl)cc2)c2cc(OC)ccc2-n2c(C)nnc21,-4.48

# Same assay, conditions: 5 µM; 24 h; macrophage state: M2-polarized (IL-4 + IL-13), cytokines present during treatment
row,Structure (SMILES),cell shape (Z-score)
1,C=C1[C@@H](C)[C@H]2[C@H](Cc3ccccc3)NC(=O)[C@]23OC(=O)/C=C/[C@H](O)CCC[C@@H](C)C/C=C/[C@H]3[C@@H]1O,-29.4
2,Cc1c(C(=O)c2cccc3ccccc23)c2cccc3c2n1[C@H](CN1CCOCC1)CO3,-6.47
3,C[C@@]12C(=O)OC(=O)[C@]1(C)[C@H]1CC[C@@H]2O1,-39.6
